About 1,500 (65%) of roughly 2,300 compounds were called active. The set was probably picked from earlier hits. Some of the results follow. Potency and affinity values are given separately. Unmarked numbers belong to inactive results. The rule behind the calls is not given here.
Assay: replicating M. tuberculosis growth inhibition, dose response, non-replicating M. tuberculosis project, H37Rv (AID 492952);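 note: Mycobacterium tuberculosis grown in culture; growth inhibition read after a week of incubation; 0% = bacteria alone untreated and 100% = bacteria with high antibiotic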
Details: series mostly up to 50 µM; inhibition: at the top concentration

SMILES	inhibition [%]
CCN(CC)c1ccc(NC2CC(=O)N(CCc3ccc(OC)cc3)C2=O)cc1 (stereo unspecified)	6.5
CC(C)(C)c1csc(NC(=O)c2ccccc2O)n1	1.64
CCCNC(=O)N1CCC(c2ccc3c(c2)OCO3)CC1	-0.57
O=C(NCc1ccc2c(c1)OCO2)c1ccc(Cl)s1	-0.4
O=C(CN1CCN(c2ccccc2O)CC1)Nc1ccc2c(c1)CCC2	4.17
Cc1ccc(NC(=O)COc2ccc3c(c2)CCC3)nc1	24.1
O=C1C=CC(=O)N1N(c1ccccc1)c1ccccc1	-5.47
COc1ccc(C(=O)NNC2=C(C(=O)C(F)(F)F)CCC2)cc1	3.23
CC1C/C(=N/N2C(=O)CSC2=S)CC(C)(C)C1 (stereo unspecified)	-2.91
O=C1CC(N2CCN(c3ccc(F)cc3)CC2)C(=O)N1Cc1ccccc1 (stereo unspecified)	-0.37
O=C(CN1CCN(c2ccc([N+](=O)[O-])cc2)CC1)Nc1ccccn1	-1.52
Fc1ccc(N2CCN(Cc3nnc(-c4ccccc4)o3)CC2)cc1	6.29
O=C1CCCC(O)=C1C=Nc1ccc2c(c1)oc1ccccc12	20.6
C/C(=N\NC(=O)c1nn(C)cc1Cl)c1ccncc1	-4.13
CCOC(=O)c1ccc(N=CC2=C(O)CC(C)(C)CC2=O)cc1	10.5
O=C(Nc1ccc(Cl)cc1)C1CCCC1	1.54
CSc1nc(=S)cc(C)[nH]1	5.22
CCOC(=O)Cn1cc(C#N)c2ccccc21	14.6
CSc1nnc(Cc2ccc3c(c2)OCO3)o1	19.4
CC(C)c1ccc(OCC(=O)NC2=NCCS2)cc1	-0.2
O=S(=O)(Nc1nccs1)c1ccc(NCc2cc(Br)cc(Br)c2O)cc1	-4.18

SMILES	inhibition [%]
COc1cc(C=O)ccc1OCCOCCOc1ccc(Cl)cc1	3.59
Cc1cccnc1NC(=O)C1COc2ccccc2O1 (stereo unspecified)	3.27
CC(=O)c1cccc(NC(=O)C2COc3ccccc3O2)c1 (stereo unspecified)	1.76
COc1ccc(NC(=O)C2COc3ccccc3O2)cc1 (stereo unspecified)	3.23
Cc1ccccc1NC(=O)C1COc2ccccc2O1 (stereo unspecified)	1.97
CCc1ccccc1NC(=O)C1COc2ccccc2O1 (stereo unspecified)	7.64
O=C(COC(=O)c1ccccc1)NCc1cccs1	6.1
CCN(CC)C(=O)c1sc2nc(-c3ccccc3)ccc2c1N	8.17
C=CCn1c(O)c(C(C)=Nc2ccc(C(=O)OCC)cc2)c(=O)[nH]c1=O	6.12
Cc1cc(C)c2c(=O)n(CC(=O)Nc3cccc(Cl)c3C)sc2n1	3.34
CC1CCc2c(sc3nc(CSc4ncn[nH]4)[nH]c(=O)c23)C1 (stereo unspecified)	-0.8
Cc1ccc(CC(=O)Nc2ccc(Cl)cn2)cc1	0.6
Cc1ccc(NC(=O)CN(C)CC(=O)Nc2ccc(F)c(Cl)c2)cc1	6.56
Cc1nc2ccc(NC(=O)COc3cccc(F)c3)cc2s1	16.1
COc1ccc(N2C(=O)CC(Sc3nc4ccccc4s3)C2=O)cc1OC (stereo unspecified)	-5.21
N#Cc1cc(N)ccc1-n1cccc1	1.99
CCN1C(=O)CC(N2CCC(c3nc4ccccc4[nH]3)CC2)C1=O (stereo unspecified)	-1.46
CC(C)(C)NCc1cc(Br)ccc1OCc1cccs1	11.7
CCCCOC(=O)c1ccc(OC(=O)c2cccnc2)cc1	4.1
CC(C)CN1C(=O)/C(=C(/C#N)C(=O)NC2CCCCC2)c2ccccc21	-4.08
CC1(c2nnc(-c3ccc(F)cc3)o2)CC(c2cccc(Cl)c2)=NO1 (stereo unspecified)	5.2

SMILES	inhibition [%]
COc1cccc2sc(Nc3nnc(-c4cccs4)o3)nc12	-0.75
CC(C)(C)c1ccc2c(c1)OC(C(=O)N/N=C\c1ccccn1)CO2 (stereo unspecified)	23.2
CCCOC(=O)c1cc(-c2ccc(C=O)o2)ccc1Cl	5.73
O=C(COC(=O)CC12CC3CC(CC(C3)C1)C2)Nc1cccnc1Cl	6.83
O=C(NNC(=O)C12CC3CC(CC(C3)C1)C2)c1cnccn1	8.93
O=C(NC(=S)Nn1cnc2c(cnn2-c2ccccc2)c1=O)c1ccccc1	0.77
CCC(C)c1ccc(O)c(/C=N/O)c1 (stereo unspecified)	5.4
CSc1ccccc1C(=O)NCc1ccc(S(N)(=O)=O)cc1	12.7
O=C(CCC1CCCCC1)NCc1ccc(F)cc1	-2.73
CCOc1cccc2cc(C(=O)NCc3ccccc3)c(=N)oc12	6.68
C/C(=N\NC(=O)c1ccc(CN2CCc3ccccc3C2)cc1)c1ccccc1O	0.55
O=C(Cc1ccc(F)cc1)Nc1ccc(Cl)cn1	-0.35
O=C(c1ccco1)N1CCN(c2ccc(F)cc2)CC1	4.57
CC(=O)N1CCC(=NNC(=O)c2cccs2)CC1	2.67
O=C(NCCC1CCCC1)c1cccs1	-4.94
N/C(=N\OC(=O)CC1CCCCC1)c1ccncc1	1.58
O=C(COC(=O)CC1CCCC1)Nc1ccc(OC(F)F)cc1	-0.34
O=C(COC(=O)C1CCCCC1)Nc1ccccc1OC(F)F	-25.5
Cc1ccc(CO/N=C/c2c(O)cc(C)oc2=O)cc1	2.02

Reference: PubChem BioAssay AID492952 (Southern Research Specialized Biocontainment Screening …, 2010)
